High-throughput results from PubChem.
Most compounds without a hit are left out; they make up all but 19% or so of the library.
TDP1 cell CPT – DT40-hTDP1 cell growth loss with CPT; AID 686979; 420,000 compounds, 12% hits; chicken DT40 Tdp1-/-;hTDP1 cells + 20 nM CPT, ATP luminescence, 48 h; Potency, µM (doses to about 46.2 µM), actives largely listed as inhibitors; also: nearly all actives have a fitted effect of over 55% in size
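Chicken DT40 Tdp1-/- cells stably complemented with human TDP1 were seeded at 400 cells/well in medium containing 20 nM camptothecin, exposed to pin-transferred compounds, and grown at 37 °C for at least 48 hr. Viability was read as ATP luminescence.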
DT40 TDP1 no CPT – qHTS for Inhibitors of human tyrosyl-DNA phosphodiesterase 1 (TDP1): qHTS in cells in absence of CPT; DT40 Tdp1-/- hTDP1 cells, no CPT, ATP luminescence, 48 h; Potency, µM (top dose mostly 46.2 µM), actives largely listed as inhibitors; 420,000 compounds, 15% hits; AID 686978, 2013; also: nearly all actives have a fitted effect of over 55% in size
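Growth kinetics read by CellTiter-Glo luminescence after ≥48 hr at 37 °C. Cells: DT40 Tdp1-/- stably carrying human TDP1, 400 per well, compound exposure in the absence of CPT (DMSO vehicle).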
S-ASM inh – inhibitors of human secretory acid sphingomyelinase; AID 504937; Potency, µM (doses to about 57.5 µM), usual class: inhibitors; 340,000 compounds, 0.006% hits; P17405; placental ASM, HMU-PC fluorogenic substrate, 60 min
Target sequence (P17405 47-631 limits assumed): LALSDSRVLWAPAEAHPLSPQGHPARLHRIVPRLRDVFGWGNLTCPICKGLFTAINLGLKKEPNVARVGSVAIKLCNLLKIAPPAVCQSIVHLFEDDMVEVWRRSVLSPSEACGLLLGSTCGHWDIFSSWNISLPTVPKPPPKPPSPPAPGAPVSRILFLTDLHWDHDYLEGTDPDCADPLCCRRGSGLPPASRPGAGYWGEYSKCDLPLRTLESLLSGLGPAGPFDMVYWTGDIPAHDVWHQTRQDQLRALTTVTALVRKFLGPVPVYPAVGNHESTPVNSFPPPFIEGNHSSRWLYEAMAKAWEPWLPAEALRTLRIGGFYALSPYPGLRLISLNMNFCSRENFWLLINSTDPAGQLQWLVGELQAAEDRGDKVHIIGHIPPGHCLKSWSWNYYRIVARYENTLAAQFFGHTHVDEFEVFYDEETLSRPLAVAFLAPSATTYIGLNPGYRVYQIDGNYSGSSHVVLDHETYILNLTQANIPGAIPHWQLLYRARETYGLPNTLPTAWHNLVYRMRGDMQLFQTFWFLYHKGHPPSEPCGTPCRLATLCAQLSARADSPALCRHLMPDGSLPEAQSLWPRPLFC
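qHTS format. ASM enzyme prepared from human placenta hydrolyses the fluorogenic substrate HMU-PC0 (9 uM final) over 60 min at 37 °C after a 10 min compound preincubation.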
IL-1B inflam inh – inhibitors of inflammasome signaling (IL-1 beta secretion); activity change, % at 57.5 µM; AID 743279; THP-1 LPS/ATP IL-1B secretion, AlphaLISA, 16 h; active compounds read low; 360,000 compounds, 4.7% hits; in the data active = activity change below about -50%; inconclusive = mostly about -30% to -49%
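THP-1 cells pretreated 1 hr with compounds (up to 57.5 uM final), then stimulated with LPS (250 ng/mL final) plus ATP (1.25 mM final); secreted IL-1B measured by AlphaLISA after 16 hr, decreased signal indicating inhibition.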
HepG2 tox – counter-screen for TGF-b inhibitors: cytotoxicity in HepG2 cells. AID 588856. HepG2 CAGA-GFP viability, ATP luminescence, 18 h. Potency, µM (titrated, usually from 46.1 µM), usual class: cytotoxic. 410,000 compounds, 0.76% hits
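CellTiter-Glo luminescence gave cytotoxicity after 18 hours at 37 degrees C. The cells were HepG2 CAGA-GFP in 1% FBS DMEM, stimulated with 500 pg/mL TGF-beta after compound addition. %Activity was normalised to no-cell wells (complete cell-killing) and DMSO (no toxicity), and curves were fitted and classified.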
TGFb SMAD3 inh – TGF-b pathway inhibition; 410,000 compounds, 1.2% hits; HepG2 CAGA-GFP TGF-b/SMAD3 reporter, GFP fluorescence, 18 h; TGF-beta stimulated, 500 pg/mL final; Potency, µM (doses to about 46.1 µM), hits mostly inhibitors; also: nearly all actives have a fitted effect of over 65% in size
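Per well, imaged GFP fluorescence of HEPG2 CAGA-GFP cells gives the signal; cells get compound, then TGF-beta (500 pg/mL final), 18 h at 37 degrees C; %Activity versus -TGF-beta and +DMSO controls.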
Numbers stand for hits; . = inactive; ? = inconclusive; / = no result shown; [ ] = dose if it differs, or a comment. Unless noted, calls follow the shape of the dose curve; as a rule, active = well fitted curve in the direction sought with a large enough effect; inconclusive = small, poorly fitted or top-dose-only effect, or another doubt; inactive = no such curve, though single readings can be large; an effect the other way counts as inactive or inconclusive.

SMILES | TDP1 cell CPT | DT40 TDP1 no CPT | S-ASM inh | IL-1B inflam inh | HepG2 tox | TGFb SMAD3 inh
CCCN(CC(=O)Nc1ccc(NC(C)=O)cc1)CC(=O)Nc1ccc(F)c(F)c1F | . | ? | . | . | . | .
COc1ccc(/C=C/C(=O)Nc2ccc(Cl)cc2Cl)cc1 | . | . | / | / | . | .
Cc1ccc(C)c(SCC(=O)Nc2ccc(C)c(S(=O)(=O)N3CCOCC3)c2)c1 | 23µM | 13µM | . | . | . | ?
CCn1nc(C)c(CN2Cc3ccccc3OC(c3ccccc3OC)C2)c1C (stereo unspecified) | .[9.04 µM] | ? | / | / | / | /
Cc1c(Cc2ccccc2)c(NCCCO)n2c(nc3ccccc32)c1C#N | 20.6µM | 16.4µM | . | . | . | ?
Cc1nc(N2CCOCC2)c2c(C(=O)Nc3cccc(C(F)(F)F)c3)c(C)oc2n1 | . | . | / | / | . | .
CC1CCCCC12NC(=O)N(CC(=O)Nc1cccnc1)C2=O (stereo unspecified) | . | . | / | . | . | .
Cc1ccc(OCc2nc(-c3ccc(C(=O)NCc4ccc(OC(C)C)cc4)cc3)oc2C)cc1 | ? | 21µM | / | / | . | .
CC(C)CC1C(=O)N(Cc2cn(Cc3ccco3)nn2)CCS(=O)(=O)N1Cc1ccc(-c2cccc(N(C)C)c2)cc1 (stereo unspecified) | ? | 13µM | / | . | . | .
Cc1ccc(Cl)cc1N1CCN(C(=O)c2cccn2-c2nnc(N3CCCCC3)s2)CC1 | 18µM | 13µM | / | / | . | ?
Cc1nn(-c2ccccc2)c(C)c1C(=O)NNC(=O)C(F)(F)F | . | . | . | / | . | .
COc1ccc(N(C)C(=O)c2cc3c(s2)-c2ccccc2OC3)c(OC)c1 | 15µM | 9.2µM | . | -73 | . | ?
COc1ccccc1CNC(=O)c1cc(-c2ccccc2)nn1CC1CC(c2cccc([N+](=O)[O-])c2)=NO1 (stereo unspecified) | 10µM | 15µM | . | . | . | .
CCc1ccc(CN(Cc2cn[nH]c2-c2ccc(OC)cc2)C(=O)Nc2cc(Cl)ccc2OC)cc1 | 16µM | 23µM | / | / | . | ?
CN1C(=O)c2ccccc2Sc2ccc(NC(=O)N3CCOCC3)cc21 | . | ? | . | . | . | .
CCOC(=O)N1CCC(NC(=O)c2cnn(-c3ccc(OC)cc3)c2C2CCN(C(=O)OC(C)(C)C)CC2)CC1 | 18.4µM | ? | / | / | . | ?
CC(OC(=O)c1nn(C)c(=O)c2ccccc12)C(=O)NC1CCCCC1C (stereo unspecified) | . | . | . | . | . | .
Cc1ccc2c(c1)CN(C(=O)CC(c1ccccc1)c1ccco1)CC(C)O2 (stereo unspecified) | .[9.04 µM] | ? | / | / | / | /
COc1ccccc1Nc1nc(Cl)c(C=O)s1 | ? | ? | . | -53 | . | .
CCCN1C(C)C(C(=O)OCC)=CN(Cc2cccc(I)c2)S1(=O)=O (stereo unspecified) | ? | 16µM | . | . | . | ?
CCN(CC)c1ncnc2c1ncn2[C@H]1CN(Cc2ccc(F)cc2)C[C@@H](CO)O1 | ? | . | / | . | . | .
O=c1c2ccccc2nnn1CSc1nnc(-c2cccs2)n1Cc1ccccc1 | 29.1µM | 23.1µM | . | ? | . | .
COc1ccccc1NC(=O)CN1C(=O)CC(c2ccc(C)c(C)c2)=Nc2ccccc21 | 23.1µM | 23.1µM | / | / | . | ?
Cc1nn(C)c(C)c1/C=C(/C(=O)C(C)(C)C)n1cncn1 | ? | 23µM | . | -57 | . | .
CCCCN(C)C(=O)CN1C(=O)CCn2nc(-c3cn(C)c4ccccc34)cc21 | ? | . | / | / | . | ?
SMILES | TDP1 cell CPT | DT40 TDP1 no CPT | S-ASM inh | IL-1B inflam inh | HepG2 tox | TGFb SMAD3 inh
COC(=O)c1ccccc1NC(=O)CN1CCN(c2ccccn2)CC1 | . | . | . | . | . | .
COc1cc(CN2CCCC(N3CCN(c4ccc(F)cc4)CC3)C2)ccc1F (stereo unspecified) | 21µM | ? | . | . | . | .
Cc1cccc(N2CCN(C(=O)c3cccc(-n4c(C)nc5cccnc54)c3)CC2C)c1 (stereo unspecified) | 8.2µM | 6.5µM | / | / | . | .
COc1ccc(NC(=O)CS(=O)c2ccc(Cl)c(Cl)c2)cc1 (stereo unspecified) | ? | . | . | . | . | .
CC1OC(CCc2cccc(Cl)c2)Cc2[nH]c(=S)[nH]c(=O)c21 (stereo unspecified) | ? | 25.9µM | / | . | / | /
Cc1cccc(NC(=S)NNC(=O)c2ccc(O)cc2O)c1C | . | . | . | . | . | .
CCc1nnc(NC(=O)c2ccc(S(=O)(=O)N(C)c3ccccc3)cc2)o1 | 11.6µM | 4.61µM | . | . | . | .
CC(=O)c1ccc(NC(=O)NCCc2c[nH]c3ccccc23)cc1 | ? | ? | / | / | . | .
CN(C)c1ccc(N/C=C/C(=O)c2ccco2)cc1 | 21µM | ? | . | ? | . | .
Cc1cccn2c(=O)c(C(=O)NCCCN3CCCCC3C)c(O)nc12 (stereo unspecified) | . | . | . | . | . | .
CC(/C=C/c1ccc(C)o1)=C\C(=O)O | 12µM | 18µM | . | . | . | .
CCc1ccc(NC(=O)C(C)OC(=O)c2ccc(NS(=O)(=O)c3ccc(C)c([N+](=O)[O-])c3)cc2)cc1 (stereo unspecified) | ? | ? | . | -76.7 | . | ?
CN(C)c1ccc(/C=C/N2C=CCc3c2ccc2ccccc32)cc1 | 0.0794µM | 0.0891µM | / | / | . | 7.08µM
CCc1nc2c(OCC(N)=O)cccn2c1N(C)C(=O)C(C)C | . | . | / | . | . | .
CN(c1ccccc1)S(=O)(=O)c1cccc(NC(=O)c2cccc(C#N)c2)c1 | ? | 15µM | . | ? | . | .
Cc1cccc(C(=O)Nc2ccc(C(=O)N/N=C/c3ccco3)cc2)c1 | . | . | . | . | . | .
Cc1cc(C)cc(-n2c(C)nc3cc(C(=O)NCc4ccc(F)cc4)ccc32)c1 | ? | 15µM | / | / | . | ?
CCn1c(=O)c2cc(C(=O)N(C)c3cc(C)ccc3OC)sc2c2ccccc21 | ? | ? | . | -84.5 | . | ?
COC(=O)c1ccc(NC(=O)CSc2nnc3c4ccccc4n(C(C)C)c3n2)cc1 | / | / | / | / | . | .
CC(=O)Nc1ccc(C(=O)OCC(=O)N(C)C2CCCCC2)cc1 | . | . | . | . | . | .
CCCN1CCC(=O)N(C(CSc2ccc(Br)cc2)CC(C)C)CC1 (stereo unspecified) | / | / | / | / | . | .
CCOC(=O)CNS(=O)(=O)c1cc(-c2nnc(Nc3cccc(O)c3)c3ccccc23)ccc1C | ? | ? | / | / | 11.2µM | .
O=C(NCCc1ccccc1O)c1cc2c(cc1[N+](=O)[O-])OCO2 | . | . | . | . | . | .
O=C(C1CC1)N1CCN(S(=O)(=O)c2ccc3c(c2)OCCO3)CC1 | . | . | . | . | . | .
